# Several values for one entry are separate records, joined by “and”; a condition that tells them apart may be missing. Identical values can stand only once. Hit rate of the full screen: of about 2,000 compounds, about 250 (12%) were called active. No stated cut-off is given here; in the data, active means hERG blockade below about -20% or above about 20%; inactive means in between. The list comes from a sample in which actives are over-represented; it also holds similar structures and randomly drawn compounds.
# Target: Voltage-gated inwardly rectifying potassium channel KCNH2 (Homo sapiens) (UniProt Q12809)
# Sequence (Q12809 whole entry, looked up): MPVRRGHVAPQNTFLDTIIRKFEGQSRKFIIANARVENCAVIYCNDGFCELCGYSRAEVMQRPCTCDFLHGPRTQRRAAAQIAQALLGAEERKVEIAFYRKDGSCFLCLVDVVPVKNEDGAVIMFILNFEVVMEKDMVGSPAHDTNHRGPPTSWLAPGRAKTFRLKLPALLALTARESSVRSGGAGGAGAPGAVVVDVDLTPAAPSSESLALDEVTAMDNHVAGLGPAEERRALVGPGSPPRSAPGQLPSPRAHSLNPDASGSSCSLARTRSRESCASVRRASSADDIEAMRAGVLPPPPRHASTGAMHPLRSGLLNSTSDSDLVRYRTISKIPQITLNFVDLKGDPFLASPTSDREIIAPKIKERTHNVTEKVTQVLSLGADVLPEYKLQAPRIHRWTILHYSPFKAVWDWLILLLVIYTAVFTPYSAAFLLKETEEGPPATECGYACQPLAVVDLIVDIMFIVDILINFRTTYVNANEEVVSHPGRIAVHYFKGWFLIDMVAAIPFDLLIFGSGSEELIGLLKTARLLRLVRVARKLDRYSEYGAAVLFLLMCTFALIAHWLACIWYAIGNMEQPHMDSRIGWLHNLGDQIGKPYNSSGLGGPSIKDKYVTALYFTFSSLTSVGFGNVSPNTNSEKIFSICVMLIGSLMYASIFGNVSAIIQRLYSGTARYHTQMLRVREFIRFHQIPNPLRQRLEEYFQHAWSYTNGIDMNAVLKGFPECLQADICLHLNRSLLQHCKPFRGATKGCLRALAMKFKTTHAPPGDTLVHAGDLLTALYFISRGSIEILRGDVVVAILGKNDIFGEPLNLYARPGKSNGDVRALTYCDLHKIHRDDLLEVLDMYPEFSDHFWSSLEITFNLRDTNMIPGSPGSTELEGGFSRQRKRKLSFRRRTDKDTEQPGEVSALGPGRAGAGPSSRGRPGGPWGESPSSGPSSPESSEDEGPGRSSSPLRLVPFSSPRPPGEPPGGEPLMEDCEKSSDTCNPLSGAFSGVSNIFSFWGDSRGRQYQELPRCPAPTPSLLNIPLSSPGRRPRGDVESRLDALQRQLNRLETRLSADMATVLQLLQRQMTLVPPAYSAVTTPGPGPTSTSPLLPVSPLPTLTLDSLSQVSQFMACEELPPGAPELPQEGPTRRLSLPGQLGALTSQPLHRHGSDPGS
# Test: KCNH2 potassium channel function modulators, cell-based (AID 376);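 further: 0% = buffer alone and 100% = reference blocker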
# Details: hERG-expressing cells, channel activity single-concentration screen; concentration not given here
row,Compound,hERG blockade
1,CC(C)(C)COS(=O)OCC(C)(C)C,-13.1% (inactive)
2,CN1CCCN(C)C1c1cc([N+](=O)[O-])ccc1O,11.9% (inactive)
3,CN(C)CC1CCCC(CN(C)C)C1=O (stereo not drawn),-6% (inactive)
4,Nc1ccc(S(=O)(=O)Nc2cnc3ccccc3n2)cc1,8% (inactive)
5,O=C1c2ccccc2C(=O)c2c(NC3CCCCC3)ccc(Nc3ccc(S(=O)(=O)O)cc3)c21,16.1% (inactive)
6,CC(C)CCNc1ncnc2[nH]ncc12,0.816% (inactive)
7,CC1CCCC2(CC[N+](C)(CCC[N+](C)(C)C)CC2)C1 (stereo not drawn),17.8% (inactive)
8,O=c1[nH]c(=S)[nH]c(-c2ccccc2)c1Cc1c(O)ccc2ccccc12,-0.358% (inactive)
9,CN(C)CCCN1c2ccccc2Sc2ccc3ccccc3c21,112% (active)
10,CC(C)CSCC1OC(n2cnc3c(N)nccc32)C(O)C1O (stereo not drawn),-11.9% (inactive)
11,O=C(O)c1cc(-c2ccc(-c3ccc(-c4cc(C(=O)O)c5cc(Cl)ccc5n4)cc3)cc2)nc2ccc(Cl)cc12,-1.3% (inactive)
12,COc1ccc2c(=O)cc(-c3ccncc3)oc2c1OC,72.1% (active)
13,COc1cc2c3cc1Oc1cc(ccc1O)CC1c4c(cc(OC)c(O)c4Oc4ccc(cc4)CC3[N+](C)(C)CC2)CC[N+]1(C)C (stereo not drawn),11.2% (inactive)
14,NC1=C(O)C(=O)C(c2c[nH]c3ccc(OCc4ccccc4)cc23)O1 (stereo not drawn),12.8% (inactive)
15,CC(O)(c1ccccc1)c1nccc2ccccc12 (stereo not drawn),0.101% (inactive)
16,NC(N)=NN=Cc1ccc(O)c(C(=O)O)c1,7.85% (inactive)
17,CN(C)CCCN=C(N)N,-7.66% (inactive)
18,[O-][N+](CCO)(CCO)c1ncnc2nc[nH]c12,13% (inactive)
19,NC(=O)NC(=O)C1CCCCC1C(=O)O (stereo not drawn),-24.9% (active)
20,C[N+]1(CCN=C=NC2CCCCC2)CCOCC1,4.24% (inactive)
21,O=C(O)C(CCc1ccccn1)c1ccccc1 (stereo not drawn),5.69% (inactive)
22,OC(COc1ccc(Cl)cc1Cl)CN1CCCC1 (stereo not drawn),17.2% (inactive)
23,FC(F)(F)c1nc2nc(Cl)c(Cl)nc2n1CCCN1CCOCC1,-9.32% (inactive)
24,c1cc(CNCCN2CCNCC2)ccn1,-17.5% (inactive)
25,N=C(N)SCCc1ccccn1,-2.29% (inactive) and 1.24% (inactive)
26,OC(COc1ccccc1)CN1CCCCC1 (stereo not drawn),-2.64% (inactive)

row,Compound,hERG blockade
1,NC(Cc1c[nH]c2ccc([N+](=O)[O-])cc12)C(=O)O (stereo not drawn),7.32% (inactive)
2,O=c1oc2ccccc2c(O)c1C=Nc1nc(-c2ccc(O)c(O)c2)cs1,-3.45% (inactive)
3,CN(C)Cc1cc(C(C)(C)C)ccc1-c1ccc(C(C)(C)C)cc1CN(C)C,17.8% (inactive)
4,CNC1NC(=O)c2ccccc2N1Cc1ccc(F)cc1 (stereo not drawn),9.53% (inactive)
5,C1CCN(CCC2CCCCN2)CC1 (stereo not drawn),-0.957% (inactive)
6,N=C(CC(=O)Nc1ccccn1)c1ccccc1,-21.8% (active)
7,COc1cc2c(cc1O)C(c1cc(O)c(O)c(OC)c1)C(O)(C(=O)O)C(CO)C2O (stereo not drawn),-2.14% (inactive)
8,O=C(O)c1nc(-c2ccccc2)[nH]c1C(=O)O,4.21% (inactive)
9,Oc1c(Br)cc(Br)cc1CN(Cc1cc(Br)cc(Br)c1O)C1CCCCC1,-7.44% (inactive)
10,Cc1ccc2c(c1)NC(c1ccc(C(=O)O)cc1)c1cccn1-2 (stereo not drawn),-13.1% (inactive)
11,Nc1nc2c(ncn2C2CCC(CO)O2)c(=O)n1C(=O)c1ccccc1 (stereo not drawn),-28.6% (active)
12,CC1(CC(=O)O)OC2CCCCCC2O1 (stereo not drawn) (tested in a mixture with another compound),1.56% (inactive)
13,Cn1c(=O)c2c(nc(NN=Cc3ccccc3C(=O)O)n2C)n(C)c1=O,-7% (inactive)
14,OC(CNc1ccccn1)c1ccccc1 (stereo not drawn),5.58% (inactive)
15,CN(C)CCCN1c2ccc(O)cc2Sc2ccc(Cl)cc21,62.7% (active)
16,CC1CCCC=CC2CC(OC(=O)CN(C)C)CC2C(O)C=CC(=O)O1 (stereo not drawn),-21.9% (active)
17,CC(=NNS(=O)(=O)c1ccc(C)cc1)P(=O)(O)O,15.5% (inactive)
18,Nc1ccc(S(=O)(=[OH+])[NH2+]c2ncccn2)cc1.[Ag+],89.5% (active)
19,NCCNC(=S)S,5.6% (inactive)
20,CC(=N[O-])C(C)=N[O-].CC(=N[O-])C(C)=N[O-].CC(=N[O-])C(C)=N[O-].CC(=N[O-])C(C)=N[O-].[Cu].[Cu],17.9% (inactive)
21,C[N+](C)(C)C(Cc1c[nH]c(=S)[nH]1)C(=O)O (stereo not drawn),-14% (inactive)
22,O=S(=O)(O)c1ccc2c(N=Nc3cccc4ccccc34)c(O)c(S(=O)(=O)O)cc2c1,8.62% (inactive)
23,Cc1cc(Cc2cc(C)cc(C(C)(C)C)c2O)c(O)c(Cc2cc(C)cc(C(C)(C)C)c2O)c1,15.5% (inactive)
24,O=C(O)c1ccc(C(=O)Nc2cccc3ccccc23)c(C(=O)O)c1,-3.99% (inactive)
25,Nc1nc(-c2cc(-c3cccc4ccccc34)nc(N)n2)cc(-c2cccc3ccccc23)n1,3.59% (inactive)
26,O=C(O)c1cc(Cl)cc(Cc2cc(Cl)cc(C(=O)O)c2O)c1O,17.1% (inactive)

row,Compound,hERG blockade
1,O=C(Nc1cccc(Cl)c1)Nn1cnnc1,10.3% (inactive)
2,O=C(O)C(Cc1ccccc1)Cc1ccccc1,-4.1% (inactive)
3,CC(CN(C)C)C(=O)c1ccccc1C(=O)O (stereo not drawn),0.354% (inactive)
4,O=[N+]([O-])c1cccc(C=NNc2ccc3ccccc3n2)c1O,26.8% (active)
5,O=C(O)c1cc(N=Cc2ccccc2O)cc(C(=O)O)c1,-2.64% (inactive)
6,CCc1ccc2c(c1)N(CC(C)CN(C)C)c1ccccc1S2 (stereo not drawn),25.4% (active)
7,Cc1ccc(C(N)=Nc2ccccc2)cc1,8.7% (inactive)
8,COc1ccc(CSC2=C(C#N)C(=O)NC3(CCCCC3)S2)cc1,-27.9% (active)
9,Cc1c(S(=O)(=O)O)ccc(N=Nc2c(O)c(C(=O)O)cc3ccccc23)c1Cl,2.42% (inactive)
10,O=C(O)c1cccc(N=Nc2c(S(=O)(=O)O)ccc3c2C(=O)c2ccccc2C3=O)c1O,6.27% (inactive)
11,COc1cccc2c1C(=N)c1c(O)c3c(c(O)c1C2=O)CC(O)(C(C)=O)CC3OC1CC(N)C(O)C(C)O1 (stereo not drawn),32.2% (active)
12,COC(=O)C1(C)CCC(c2ccc(C)cc2)=C(CC(=O)O)C1 (stereo not drawn),-13.4% (inactive)
13,O=CN1CCN(CC(O)CN2CCCCC2)CC1 (stereo not drawn),-4.54% (inactive)
14,Nc1nc(N)c2[nH]c(CNc3ccc(C(=O)O)cc3)nc2n1,16.1% (inactive)
15,Nc1nc(-c2ccc3ccccc3c2)cc(-c2cc(-c3ccc4ccccc4c3)nc(N)n2)n1,2.73% (inactive)
16,O=C(O)c1ccccc1C1c2ccccc2Oc2ccccc21,12.2% (inactive)
17,O=C(O)c1ccc(NC(c2ccccc2)c2ccc3cccnc3c2O)cc1 (stereo not drawn),-7.8% (inactive)
18,O=C1c2ccccc2C(=O)c2c(NC(=O)c3ccc4c5c(ncnc35)-c3ccccc3C4=O)cccc21,6.48% (inactive)
19,Clc1ccc2c(NCCNC3CCCCC3)ccnc2c1,63.2% (active)
20,S=C(S)NCCN1CCNCC1,6.35% (inactive)
21,c1ccc(C(CCN2CC3CCC(CC3)C2)c2ccccc2)cc1,56.9% (active)
22,CNc1ncnc(Sc2nc(N)nc3nc[nH]c23)c1[N+](=O)[O-],-10.6% (inactive)
23,S=c1nc[nH]c2c1ncn2Cc1ccco1,-15.9% (inactive)
24,Cc1cccc(C(=O)O)c1CC1NCCC2c3ccccc3NC12 (stereo not drawn),32.1% (active)
25,O=C1C=C(Nc2nc(C(=O)O)cc(=O)[nH]2)c2ccccc2C1=O,2.16% (inactive)
26,CC12CC(=O)C3C(CCC4=CC(=O)CCC43C)C1CC=C2CC(=O)O (stereo not drawn),-16.4% (inactive)

row,Compound,hERG blockade
1,c1ccc(CN2COc3c(ccc4c5c(ccc34)CN(Cc3ccccc3)CO5)C2)cc1,-6.83% (inactive)
2,Cc1nc2ccccc2nc1N1CCCC1,-18.7% (inactive)
3,O=C1CSC(=S)N1N=Cc1ccc(Cl)c([N+](=O)[O-])c1,8.8% (inactive)
4,CC(C)c1cc(C(F)(F)F)nc(NNc2nc(C(C)C)cc(C(F)(F)F)n2)n1,7.39% (inactive)
5,CC12CCC(O)CC1=CCC1C2CCC2(C)C1CCC2N(CCO)CCO (stereo not drawn),-0.272% (inactive)
6,Nc1ccn(C2OC(COP(=O)(O)O)C(O)C2O)c(=O)n1 (stereo not drawn),-9.61% (inactive)
7,O=C1C2=C(Nc3cc([N+](=O)[O-])ccc3N2)OC1c1c[nH]c2ccc(COc3ccccc3)cc12 (stereo not drawn),4.4% (inactive)
8,NS(=O)(=O)c1ccc(N=Nc2cc3ccccc3c(C(=O)O)c2O)cc1,33.3% (active)
9,CC(=O)Nc1ccc2c(c1)C(=Cc1ccc([N+](C)(C)C)cc1)c1ccccc1-2,24.7% (active)
10,CC(=O)C(C(c1ccccc1)N1CCOCC1)N1CCOCC1 (stereo not drawn),-3.85% (inactive)
11,NS(=O)(=O)c1ccc(NCc2cnc3ccccc3c2)cc1,-4.82% (inactive)
12,NC(=O)NN=C1CCC(O)CC1CC(=O)O (stereo not drawn),0.91% (inactive)
13,OCC1OC(O)C(N=Cc2ccc3c(c2)OCO3)C(O)C1O (stereo not drawn),-14.8% (inactive)
14,COc1ccc(C(Nc2ccccn2)c2cc(C(C)(C)C)cc(C(C)(C)C)c2O)cc1 (stereo not drawn),9.88% (inactive)
15,CSC(=[SH+])[N-]N=C(c1ccccn1)c1ccccn1.[Cu][Br],3.34% (inactive)
16,CN(C)S(=O)(=O)c1nc(Cl)c2[nH]cnc2n1,-2.43% (inactive)
17,CN(C)CC(O)c1ccc(Cl)c2ccccc12 (stereo not drawn),28.3% (active)
18,O=C(c1cc(Br)ccc1O)c1cc(Br)ccc1O,-0.498% (inactive)
19,CC1=CC(=C(c2ccc(O)c(C)c2)c2ccccc2C(=O)O)C=CC1=O,30.9% (active)
20,Cn1ccnc1CC(C)(O)c1ccccc1 (stereo not drawn),-2.58% (inactive)
21,CCOC(=O)c1cnc(N(C)C)nc1SC(=N)N,12.8% (inactive)
22,ClC(Cl)(Cl)C(N1CCN(c2ccccc2)CC1)N1CCN(c2ccccc2)CC1,3.84% (inactive)
23,S=C1NCN2CCN(CC2)CNC(=S)C(=S)NCN2CCN(CC2)CNC1=S,17.9% (inactive)
24,Cn1cnc([N+](=O)[O-])c1Sc1nc(N)nc2c1ncn2Cc1ccccc1,37% (active)
25,CC1=NC(C)(COC(=O)C2(C)NC(C)(CO)CO2)COC1=O (stereo not drawn),-5.89% (inactive)

# — PubChem BioAssay AID376 (PDSP, 2006)
